The results in this text go back to PubChem BioAssay.

SMILES strings stand for the structures.

The target of the experiment is Torsin-1A (Homo sapiens) (UniProt O14656). In words: torsin A binders from cell lysate, primary screen, small-molecule microarray, wild-type, 635/667 nm (AID 1149). To be noted: COS7 hTOR1A-WT lysate, 635 nm fluorescence, higher = more signal.
Chain of Torsin-1A (Homo sapiens) (O14656 whole entry, looked up): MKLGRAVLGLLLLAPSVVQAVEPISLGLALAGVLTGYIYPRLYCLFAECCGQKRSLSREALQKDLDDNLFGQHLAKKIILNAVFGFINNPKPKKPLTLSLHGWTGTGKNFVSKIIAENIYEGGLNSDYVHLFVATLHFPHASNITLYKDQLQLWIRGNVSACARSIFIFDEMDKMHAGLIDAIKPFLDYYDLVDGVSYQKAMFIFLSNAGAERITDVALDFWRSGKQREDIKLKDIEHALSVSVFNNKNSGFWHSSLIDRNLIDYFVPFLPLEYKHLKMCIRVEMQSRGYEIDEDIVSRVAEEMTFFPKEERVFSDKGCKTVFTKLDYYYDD
`CO[C@H]1O[C@H](CO)[C@@H](OC(=O)Nc2ccccc2)[C@@H]2OC(=O)[C@H](Cc3ccccc3)C/C=C/C[C@@H](Cc3ccccc3)C(=O)O[C@@H]12` had a composite z-score of 0.527.

With `CCCCC(=C=CC[C@@H](O)c1ccc(OCCO)cc1)C[C@@H](O)c1ccccn1`, the composite z-score was 0.634. As for `C=CCC(OC(C)=O)[C@@H]1[C@@H](N(Cc2cccc3ccccc23)C(=O)c2ccc(-c3ccccc3)cc2)c2cc(OCCCO)ccc2N1C(=O)c1ccc2ccccc2n1` (stereo not given in full), the composite z-score was determined as 0.178. With `COCCOC(=O)N1C(=O)[C@@]2(c3cc(C#CC4(O)CCCCCC4)ccc31)[C@H](c1ccc(OCCO)cc1)N1[C@H](c3ccccc3)[C@H](c3ccccc3)OC(=O)[C@H]1[C@@H]2C(N)=O`, the composite z-score turned out to be 0.974. Take `COc1ccc([Si](C)(C)[C@H]2[C@H](CCO)O[C@@]3(C(=O)N(Cc4ccc(N5CCOC5=O)cc4)c4ccccc43)[C@@H]2C)cc1`: the composite z-score was 0.216. The same measure for `Cc1c(-c2ccc(-c3ccc(Cl)c(Cl)c3)o2)nc(-c2ccccc2)c2c1CO[Si]2(C(C)C)C(C)C`: -0.455. `O=C1OCCC=C[C@H]2OC34C=CCN(CCN5CCOCC5)C(=O)[C@H]3N(CCCO)C(=O)[C@@H]4C12` (stereo not given in full) registered a composite z-score of -1.78. With `COC(=O)[C@@]1(Cc2ccc(F)cc2)[C@H]2c3cc(C(=O)N(C)C)n(CCO)c3C[C@H]2CN1C(=O)c1ccccc1` the figure was 0.149; with `CC(C)C[C@H]1NC(=O)[C@@H](C)NC(=O)[C@@]23C(=O)N[C@@H](Cc4ccccc4)C2[C@H](C)[C@@]2(C)O[C@H]2C3/C=C/C/C=C\CNC1=O` (stereo not given in full), -0.0221; with `N#Cc1ccc(C(O)C2C=CC3C(=O)N(c4ccccc4)C(=O)C3N2Nc2ccc([N+](=O)[O-])cc2)cc1` (stereo not given), 0.0605.

Turning to `CN(C)CCCC[C@@H]1NC(=O)[C@@H]2C[C@H](C(=O)NCc3ccc(F)cc3)[C@H](c3ccc(O)cc3)N2C1=O`, the composite z-score was 0.704. With `CC(=O)c1ccc(C(O)C2C=CC3C(=O)N(C)C(=O)C3N2NC(=O)OC(C)(C)C)cc1` (stereo not given) the figure was -0.0551; with `CO[C@H]1O[C@H](CO)[C@@H](OC(=O)Nc2ccc3c(c2)OCO3)[C@@H]2OC(=O)[C@@H](Cc3ccccc3)C/C=C/C[C@H](Cc3ccccc3)C(=O)O[C@@H]12`, -0.0548; with `O=C1NC(=O)C2C1C=CC(C(O)c1cccc(O)c1)N2Nc1ccc(Cl)cc1Cl` (stereo not given), -0.309. Take `Cc1ccc(S[C@]2(C(=O)NCCCN(C)C)CC(=O)N(Cc3ccccc3Cl)[C@@H]2c2ccc(CO)cc2I)cc1`: the composite z-score was -0.601. With `O=c1cccc(-c2ccccc2C(F)(F)F)o1` the figure was 0.242; with `COCCOC(=O)N1C(=O)[C@@]2(c3cc(C#CCC(C(=O)OC)C(=O)OC)ccc31)[C@H](c1ccc(OCCO)cc1)N1[C@H](c3ccccc3)[C@H](c3ccccc3)OC(=O)[C@H]1[C@@H]2C(=O)N1CCCCCCC1`, 2.42.

In turn, `C[C@H]1NC(=O)C([C@@H](C)OCc2ccccc2)NC(=O)[C@@]23C(=O)N[C@@H](Cc4ccccc4)C2[C@H](C)[C@@]2(C)O[C@H]2C3/C=C/C/C=C\CNC1=O` (stereo not given in full) showed a composite z-score of 0.378. The same measure for `COCC(=C=CC[C@@H](O)c1cccc(OCCO)c1)C[C@@H](O)COCc1ccccc1`: 1.58. `C=C(CCCC)C(=O)CC[C@H](OC(C)=O)c1ccccc1OCCO` registered a composite z-score of -1.49. The same measure for `CCC[C@@H]1C=C(C(=O)OCC)[C@H](c2ccccc2)N1S(=O)(=O)c1ccc(C)cc1`: 0.131. The same measure for `COCCOC(=O)N1C(=O)[C@@]2(c3cc(C#CC4(O)CCCCCC4)ccc31)[C@H](C(=O)N1CCc3cc(OC)c(OC)cc3C1)[C@H]1C(=O)O[C@H](c3ccccc3)[C@H](c3ccccc3)N1[C@@H]2c1ccc(O)cc1`: 1.25; for `Cc1ccc(F)cc1S(=O)(=O)N[C@@H]1CCN(Cc2ccc3c(c2)OCO3)C1`: 0.241; for `COCCOC(=O)N1C(=O)[C@@]2(c3cc(C#CC4(O)CCCCCC4)ccc31)[C@H](c1ccc(OCCO)cc1)N1[C@H](c3ccccc3)[C@H](c3ccccc3)OC(=O)[C@H]1[C@@H]2C(=O)N1CCCCCCC1`: 1.12.

For `CC(c1ccccc1)C(O)C1C=CC2C(=O)N(c3ccccc3)C(=O)C2N1Nc1ccc(C#N)cc1` (stereo not given), the composite z-score turned out to be 0.618. With `COC(=O)C(CC#Cc1ccc2c(c1)[C@]1(C(=O)N2)[C@H](c2ccc(O)cc2)N2[C@H](c3ccccc3)[C@H](c3ccccc3)OC(=O)[C@H]2[C@@H]1C(=O)N1CCc2cc(OC)c(OC)cc2C1)C(=O)OC` the figure was 0.966. The same measure for `C[N+](C)(C)CCCCCCNC(=O)[C@H]1C[C@H]2C(=O)NCC(=O)N2[C@H]1c1cccc(OCCO)c1`: 1.1. With `COC(=O)c1c(CC[C@@H](CO)NC(=O)N[C@@H](Cc2ccccc2)Cn2cc(-c3cncn3C)nn2)oc(C(C)=O)c1C(=O)OC` the figure was 0.443; with `O=C1O[C@@H](c2ccccc2)[C@@H](c2ccccc2)N2[C@@H](c3ccc(O)cc3)[C@]3(C(=O)Nc4ccc(C#CC5=CCCCC5)cc43)[C@@H](C(=O)N3CCCCCCC3)[C@H]12`, 1.12. Regarding `COC(=O)C1=CC(CCCO)=CC(C2CC2)N(Cc2cccc(OC(F)(F)F)c2)C=C1C(=O)OC` (stereo not given), the composite z-score is -0.38.

With `COCCOC(=O)N1C(=O)[C@@]2(c3cc(C#CCC(C(=O)OC)C(=O)OC)ccc31)[C@H](C(=O)N1CCCCCCC1)[C@H]1C(=O)O[C@H](c3ccccc3)[C@H](c3ccccc3)N1[C@@H]2c1ccccc1OCCO`, the composite z-score came to 1.27. The same measure for `COCCOC(=O)N1C(=O)[C@@]2(c3cc(C#CCCO)ccc31)[C@H](c1ccccc1OCCO)N1[C@H](c3ccccc3)[C@H](c3ccccc3)OC(=O)[C@H]1[C@@H]2C(=O)N1CCc2cc(OC)c(OC)cc2C1`: 1.17; for `COC(=O)[C@@H]1N=C(c2ccc(OCCCO)cc2)O[C@@H]1c1ccccc1CN=[N+]=[N-]`: -1.73. The same measure for `COC(=O)[C@H](Cc1ccc(O)cc1)N1CC2=CCCC=C[C@@H]2[C@H]1[C@H](O)Cc1ccccc1`: -0.246. The same measure for `C=CC[C@@]1(C(=O)N(C)C)N=C(c2ccc(OCCCO)cc2)O[C@@H]1c1ccccc1`: 0.986.
